PostGolgi yeast: phenotypic screen on post-Golgi transport, primary screen; 98,000 compounds, 0.9% hits; post-Golgi transport phenotypic cell assay; inhibition, % at 10 µM;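 note: yeast cells grown in 1536-well plates; yeast grown about 18 h at 30C before absorbance read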
CYP2C9 act: human CYP2C9 activators, primary screen, biochemical, luminescence; AID 1024, 2008; activation factor at 5 µM; 96,000 compounds, 1.4% hits; recombinant CYP2C9, luciferin-H conversion; active compounds read high; factor 1 = untreated enzyme, 0 = blocked;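 active = activation factor of 2 or more for CYP2C9 at a 5 µM dose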;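 note: 0 = sulfaphenazole-blocked wells and 1 = vehicle-only wells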
Target sequence (P11712 whole entry, looked up): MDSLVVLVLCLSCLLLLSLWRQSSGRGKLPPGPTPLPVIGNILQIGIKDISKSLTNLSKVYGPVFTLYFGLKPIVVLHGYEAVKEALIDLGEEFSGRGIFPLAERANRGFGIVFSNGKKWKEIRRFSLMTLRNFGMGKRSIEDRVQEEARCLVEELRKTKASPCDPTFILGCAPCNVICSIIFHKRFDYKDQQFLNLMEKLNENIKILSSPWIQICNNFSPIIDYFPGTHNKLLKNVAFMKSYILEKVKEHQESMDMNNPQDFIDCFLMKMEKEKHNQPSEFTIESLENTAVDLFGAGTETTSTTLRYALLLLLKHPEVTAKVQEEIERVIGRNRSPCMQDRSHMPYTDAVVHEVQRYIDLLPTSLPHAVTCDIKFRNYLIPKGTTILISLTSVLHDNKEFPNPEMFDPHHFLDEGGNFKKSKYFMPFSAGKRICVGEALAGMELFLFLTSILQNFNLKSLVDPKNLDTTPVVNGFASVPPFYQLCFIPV
CYP2C19 activ: human CYP2C19 activators, primary screen, biochemical, luminescence; Cytochrome P450 2C19 (Homo sapiens), P33261; recombinant CYP2C19, luciferin-H EGE luminescence; active compounds read high; 0 = fully inhibited enzyme, 1 = untreated enzyme; activation factor at 5 µM; 96,000 tested, under 10 active;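 active = activation factor of at least 2 at 5 µM in the primary screen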;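 note: 0 = wells with 2.5 mM tranylcypromine and 1 = vehicle-only wells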
CYP2C9 inh: blockers of cytochrome P450 2C9 activity – biochemical, luminescence, ADME assay, primary screen | CYP2C9 Supersomes, luciferin-H conversion | inhibition, % at 5 µM | P11712 | 96,000 compounds, 20% hits;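 active = blocking of liver enzyme CYP2C9 beyond about 50% at 5 µM, limit read from the data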
CYP2C19 inhib: blockers of cytochrome P450 2C19 activity – biochemical, luminescence, ADME assay, primary screen. inhibition, % at 5 µM. CYP2C19 Supersomes, luciferin-H EGE luminescence, 30 min. P33261. AID 778, 2007. 96,000 compounds, 21% hits;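 active = CYP2C19 inhibition above a set limit at 5 µM in the primary screen, cut at about 50% in these data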;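 note: plate controls were negative control wells for no effect and 2.5 mM tranylcypromine positive control for full effect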
PostGolgi ctrl: growth inhibition of yeast control strain, primary screen, counter-screen for post-Golgi transport modulator project | efflux-deficient yeast background strain, growth absorbance A615, 16 h | inhibition, % at 10 µM | 98,000 compounds, 5% hits | AID 738, 2007
Starred values were filed as active, the others as inactive; . = no result given. A selection: hits, their analogues and other compounds. The true share with any hit is near 32%. Cut-off read from the data, not from the text of the source, unless noted: active = inhibition above about 30%; inactive = the rest.

SMILES | PostGolgi yeast | CYP2C9 act | CYP2C19 activ | CYP2C9 inh | CYP2C19 inhib | PostGolgi ctrl
Oc1ccc(C2NCc3ccccc3-n3cccc32)cc1Cl (configuration not stated) | -15 | 0.1 | 0 | 89* | 98* | 3
OC1(c2ccc(F)cc2)CC2CCC(C1)N2Cc1nnnn1C1CCCC1 (configuration not stated) | -5 | 0.2 | 0.1 | 81* | 88* | -6
CCC(=O)c1c(O)n(C2CCCCCC2)c(=O)[nH]c1=O | 7 | 0.8 | 0.8 | 20 | 18 | 1
CN(C)c1ccc(C(=O)c2ccc(N(C)C)cc2)cc1 | 7 | 2.2* | 0.3 | -116 | 66* | 7
O=C(c1sc2ccccc2c1Cl)N1CCC2(CC1)OCCO2 | 4 | 1.8 | 0.2 | -79 | 82* | 46*
Cc1ccc2nc3c(cc2c1)CC1(C(=O)N(C)C(=O)N(C)C1=O)C1CCCCN31 (configuration not stated) | -4 | 0.5 | 0.4 | 50* | 64* | 2
O=C(NCc1cccnc1)NC1CCCCC1 | 17 | 0.9 | 0.7 | 11 | 26 | 6
Nc1c(C(=O)NC2CCCC2)c2nc3ccccc3nc2n1CC1CCCO1 (configuration not stated) | -2 | 0.7 | 1 | 27 | 2 | 62*
COc1ccc(C(=O)N2CCOCC2)cc1S(=O)(=O)N1CCC(C)CC1 | 6 | 0.7 | 1.1 | 27 | -9 | 7
CC(=O)c1ccc2c(c1)C1C(Cl)C(Sc3ccccc3[N+](=O)[O-])CC1C(c1ccccc1)N2 (configuration not stated) | -6 | 0.3 | 0.6 | 74* | 44 | 20
CC1CN(c2ccc([N+](=O)[O-])c3cccnc23)CC(C)N1 (configuration not stated) | 17 | 1.1 | 1.2 | -12 | -16 | -5
Cc1cc(N2C(=O)C3CCCN3C2c2ccccc2)no1 (configuration not stated) | -3 | 1.1 | 1.1 | -6 | -13 | -4
O=C(C1CCCN(S(=O)(=O)c2cccc3nsnc23)C1)N1CCC2(CC1)OCCO2 (configuration not stated) | -10 | 0.7 | 0.7 | 27 | 25 | -2
COc1ccccc1/C=C1/C(=N/O)C2CCN1CC2 | 2 | 1 | 0.1 | -5 | 91* | 10
CCCC1COC(Cn2cncn2)(c2ccc(Cl)cc2Cl)O1 (configuration not stated) | 85* | 0.2 | 0.1 | 77* | 93* | 96*
CCOC(=O)C(O)(c1ccc(N(CC)S(=O)(=O)c2ccc(C)cc2)cc1)C(F)(F)F (configuration not stated) | -13 | 0.3 | 0.6 | 69* | 44 | 1
CCCCn1c(O)c(C(C)=NCC2CCCO2)c(=O)[nH]c1=O (configuration not stated) | 8 | 0.8 | 0.8 | 23 | 20 | 12
O=C(c1ccco1)c1cn(Cc2ccc(Cl)cc2)c2ccccc12 | 11 | 0.1 | 0.2 | 94* | 84* | 24
CCC1(c2ccccc2)C(=O)N(COC)C(=O)N(COC)C1=O | 1 | 0.9 | 0.2 | 12 | 79* | -12
O=C(Cc1ccccc1)OCCN1CCCCC1 | 8 | 1 | 0.9 | 2 | 14 | 6
CCC(=NCc1cccnc1)c1c(O)n(C2CCCCC2)c(=O)[nH]c1=O | 13 | 0.2 | 0 | 83* | 98* | 14
CC1(C)CC(=O)C(C=NCCN2CCN(C(=O)Cc3ccc(F)cc3)CC2)=C(O)C1 | -1 | 1 | 1 | -4 | 0 | 2
Cc1ccc(S(=O)(=O)CC(C)(O)C(=O)Nc2cccc(C(F)(F)F)c2)cc1 (configuration not stated) | 7 | 0.8 | 0.5 | 17 | 48 | 2
O=c1[nH]c(=O)n(Cc2ccccc2)c(O)c1C=NCCN1CCOCC1 | . | 1.1 | 1 | -6 | 3 | .
c1cc2n(c1)-c1c(ccc3c1OCO3)CNC2c1ccc2c(c1)OCO2 (configuration not stated) | -7 | 0.2 | 0 | 77* | 99* | 11
SMILES | PostGolgi yeast | CYP2C9 act | CYP2C19 activ | CYP2C9 inh | CYP2C19 inhib | PostGolgi ctrl
O=C1C(c2ccccc2)=C(N2CC2)c2ccccc21 | 0 | 0.9 | 0.7 | 7 | 34 | 12
Cc1nc2ccccc2c(=O)n1-c1ccccn1 | 12 | 0.9 | 0.9 | 9 | 13 | -3
O=C(c1cc(-c2cccnc2)nc2ccc(Cl)cc12)N1CCC2(CC1)OCCO2 | 23 | 0.8 | 0.9 | 17 | 9 | 6
CCCCc1nc2ccccc2c(=O)n1-c1ccc(O)cc1 | 1 | . | . | . | . | -1
CC(C)OCCCNC(=O)c1c(N)n(Cc2cccs2)c2nc3ccccc3nc12 | 8 | 0.1 | 0.9 | 91* | 14 | 28
CC(C)(C)N1Cc2ccccc2C1=N | 18 | 0.6 | 1 | 38 | -4 | 2
c1ccc(C2CC3CC(c4ccco4)N2O3)cc1 (configuration not stated) | 13 | 1 | 0.8 | -5 | 20 | 26
Cc1cc(S(=O)(=O)NCC(C)C)ccc1OCC(=O)N1CCN(Cc2ccccc2)CC1 | -2 | 0.3 | 0.5 | 66* | 50* | 30
CCOP(=O)(CN(CC)CCNP(=O)(OCC)OCC)OCC | 18 | 1.1 | 1.1 | -9 | -7 | -7
CC1=[N+]([O-])C2(N)CCc3nonc3C2(O)C1 (configuration not stated) | -5 | 1.1 | 1 | -5 | 2 | 20
c1cncc(C2CCCCN2Cc2ccc3c(c2)OCO3)c1 (configuration not stated) | -3 | 0.8 | 0 | 20 | 97* | 4
CCCC/C(=N\O)c1c[nH]c2ccccc12 | 4 | 0.7 | 0.3 | 28 | 69* | 7
COC(=O)C(O)(c1ccc(NC(=S)NC(=O)c2ccccc2)cc1)C(F)(F)F (configuration not stated) | 4 | 0.5 | 0.9 | 50* | 9 | 33*
Cc1cccnc1-n1c(C)nc2ccccc2c1=O | -2 | 1.1 | 1.2 | -12 | -17 | 9
CC(Cc1ccccc1Sc1ccc(O)cc1)N(C)C (configuration not stated) | -5 | 1.1 | 0.8 | -14 | 24 | -6
C1=C(CCNCc2ccccc2)CCCC1 | -6 | 0.8 | 0.3 | 19 | 70* | 8
CC(=NCCN1CCCCC1)c1c(O)[nH]c(=O)[nH]c1=O | 15 | 0.9 | 0.8 | 9 | 22 | 6
COc1cc(NC(=O)CN2C3CCC2CC(O)(c2cccnc2)C3)cc(OC)c1 (configuration not stated) | 17 | 0.9 | 0.9 | 8 | 9 | 15
C=CCn1c(O)c(C(C)=NC2CC2)c(=O)[nH]c1=O | -2 | 1.1 | 1 | -5 | 2 | 12
